Results from ChEMBL document CHEMBL1961873, “Compounds: GSK PKIS; Assays: Nanosyn kinase panel” (2012).

Experiments:
[1] = target: Fibroblast growth factor receptor 4 (Homo sapiens) (UniProt P22455); conditions: at 1 µM;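 note: reported figure is the averaged percent inhibition of FGFR4, from the GSK PKIS kinase screening panel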
[2] = target: Tyrosine-protein kinase Fgr (Homo sapiens) (UniProt P09769); conditions: at 0.1 µM
[3] = target: Tyrosine-protein kinase Fgr (Homo sapiens) (UniProt P09769); conditions: at 1 µM
[4] = target: Vascular endothelial growth factor receptor 1 (Homo sapiens) (UniProt P17948); conditions: at 0.1 µM
[5] = target: Vascular endothelial growth factor receptor 1 (Homo sapiens) (UniProt P17948); conditions: at 1 µM
[6] = target: Receptor-type tyrosine-protein kinase FLT3 (Homo sapiens) (UniProt P36888); conditions: at 0.1 µM
[7] = target: Receptor-type tyrosine-protein kinase FLT3 (Homo sapiens) (UniProt P36888); conditions: at 1 µM
[8] = system: T1, Receptor-type tyrosine-protein kinase FLT3 (Homo sapiens), P36888 [D835Y]; conditions: at 0.1 µM
T1 sequence (whole entry): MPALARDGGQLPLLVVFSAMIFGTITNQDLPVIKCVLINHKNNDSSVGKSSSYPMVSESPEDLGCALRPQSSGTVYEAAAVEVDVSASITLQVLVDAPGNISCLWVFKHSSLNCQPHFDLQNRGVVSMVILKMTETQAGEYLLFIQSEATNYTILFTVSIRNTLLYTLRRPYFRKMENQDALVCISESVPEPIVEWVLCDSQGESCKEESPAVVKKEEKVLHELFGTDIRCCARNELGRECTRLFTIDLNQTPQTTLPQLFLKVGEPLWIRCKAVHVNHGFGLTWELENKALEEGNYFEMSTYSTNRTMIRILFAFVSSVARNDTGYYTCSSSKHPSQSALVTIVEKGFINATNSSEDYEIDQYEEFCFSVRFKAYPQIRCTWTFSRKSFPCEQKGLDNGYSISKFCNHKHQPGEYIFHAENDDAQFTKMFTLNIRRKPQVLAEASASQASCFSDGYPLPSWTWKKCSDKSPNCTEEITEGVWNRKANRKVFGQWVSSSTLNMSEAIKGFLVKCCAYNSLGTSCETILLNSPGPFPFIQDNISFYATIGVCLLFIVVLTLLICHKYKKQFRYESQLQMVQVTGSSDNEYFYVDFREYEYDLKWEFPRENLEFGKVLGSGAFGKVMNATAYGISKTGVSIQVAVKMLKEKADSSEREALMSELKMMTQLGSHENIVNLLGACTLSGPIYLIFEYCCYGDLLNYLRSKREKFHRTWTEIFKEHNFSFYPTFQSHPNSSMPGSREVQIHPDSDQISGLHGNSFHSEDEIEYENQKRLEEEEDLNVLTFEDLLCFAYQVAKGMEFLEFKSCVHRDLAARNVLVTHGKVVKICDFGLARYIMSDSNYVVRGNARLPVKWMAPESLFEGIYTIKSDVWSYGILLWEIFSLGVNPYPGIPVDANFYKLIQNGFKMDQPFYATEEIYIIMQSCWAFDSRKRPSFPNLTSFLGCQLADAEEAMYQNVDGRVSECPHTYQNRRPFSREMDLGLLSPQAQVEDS

[9] = target: Non-receptor tyrosine-protein kinase TYK2 (Homo sapiens) (UniProt P29597); conditions: at 1 µM;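 note: values are mean percent inhibition of TYK2 kinase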
[10] = target: T2, Tyrosine-protein kinase receptor TYRO3 (Homo sapiens) (UniProt Q06418); conditions: at 0.1 µM
T2 sequence (whole entry): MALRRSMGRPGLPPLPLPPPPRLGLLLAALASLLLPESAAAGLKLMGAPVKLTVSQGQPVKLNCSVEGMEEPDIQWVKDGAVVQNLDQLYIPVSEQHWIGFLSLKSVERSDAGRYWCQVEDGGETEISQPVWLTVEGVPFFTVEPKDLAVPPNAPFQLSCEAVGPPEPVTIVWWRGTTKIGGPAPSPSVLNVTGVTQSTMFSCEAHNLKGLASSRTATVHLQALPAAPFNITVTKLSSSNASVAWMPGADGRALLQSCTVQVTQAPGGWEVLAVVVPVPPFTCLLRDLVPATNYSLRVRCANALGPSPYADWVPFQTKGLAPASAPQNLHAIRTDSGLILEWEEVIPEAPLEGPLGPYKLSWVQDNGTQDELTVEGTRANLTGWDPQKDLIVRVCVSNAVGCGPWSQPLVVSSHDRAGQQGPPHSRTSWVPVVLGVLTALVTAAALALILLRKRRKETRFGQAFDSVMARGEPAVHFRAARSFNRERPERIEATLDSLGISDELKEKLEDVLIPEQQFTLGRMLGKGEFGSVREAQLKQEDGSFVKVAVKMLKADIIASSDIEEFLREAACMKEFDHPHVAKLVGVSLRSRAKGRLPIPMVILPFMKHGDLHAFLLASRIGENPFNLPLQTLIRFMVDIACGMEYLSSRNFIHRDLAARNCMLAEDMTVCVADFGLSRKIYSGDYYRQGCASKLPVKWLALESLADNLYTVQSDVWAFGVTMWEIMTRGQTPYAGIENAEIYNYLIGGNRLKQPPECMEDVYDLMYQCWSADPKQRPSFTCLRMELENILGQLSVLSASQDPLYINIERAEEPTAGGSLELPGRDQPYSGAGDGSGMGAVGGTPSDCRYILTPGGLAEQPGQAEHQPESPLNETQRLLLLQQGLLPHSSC

[11] = target: T2, Tyrosine-protein kinase receptor TYRO3 (Homo sapiens); conditions: at 1 µM
[12] = target: Tyrosine-protein kinase Yes (Homo sapiens) (UniProt P07947); conditions: at 0.1 µM
[13] = target: Tyrosine-protein kinase Yes (Homo sapiens) (UniProt P07947); conditions: at 1 µM
[14] = target: T3, Tyrosine-protein kinase ZAP-70 (Homo sapiens) (UniProt P43403); conditions: at 0.1 µM
T3 sequence (whole entry): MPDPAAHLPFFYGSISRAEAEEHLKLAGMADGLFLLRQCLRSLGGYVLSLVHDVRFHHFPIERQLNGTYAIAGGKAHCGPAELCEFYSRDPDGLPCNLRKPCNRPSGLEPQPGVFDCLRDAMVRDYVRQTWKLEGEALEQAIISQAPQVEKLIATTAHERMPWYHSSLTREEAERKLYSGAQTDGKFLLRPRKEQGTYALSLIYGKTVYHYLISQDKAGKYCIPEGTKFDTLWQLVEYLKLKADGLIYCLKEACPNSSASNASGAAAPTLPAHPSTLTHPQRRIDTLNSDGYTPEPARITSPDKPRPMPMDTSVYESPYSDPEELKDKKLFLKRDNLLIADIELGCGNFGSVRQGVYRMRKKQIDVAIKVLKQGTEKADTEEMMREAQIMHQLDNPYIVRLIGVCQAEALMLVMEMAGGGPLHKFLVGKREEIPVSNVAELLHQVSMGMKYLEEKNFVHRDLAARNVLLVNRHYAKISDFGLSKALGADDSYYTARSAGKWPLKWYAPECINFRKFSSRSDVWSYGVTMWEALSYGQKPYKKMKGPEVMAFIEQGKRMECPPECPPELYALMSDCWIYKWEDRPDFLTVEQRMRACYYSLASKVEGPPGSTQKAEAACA

[15] = target: T3, Tyrosine-protein kinase ZAP-70 (Homo sapiens); conditions: at 1 µM
[16] = target: Serine/threonine-protein kinase B-raf (Homo sapiens) (UniProt P15056); conditions: at 0.1 µM
[17] = target: Serine/threonine-protein kinase B-raf (Homo sapiens) (UniProt P15056); conditions: at 1 µM
[18] = system: Serine/threonine-protein kinase B-raf (Homo sapiens), P15056 [V600E]; conditions: at 0.1 µM
[19] = system: Serine/threonine-protein kinase B-raf (Homo sapiens), P15056 [V600E]; conditions: at 1 µM
[20] = target: RAF proto-oncogene serine/threonine-protein kinase (Homo sapiens) (UniProt P04049); conditions: at 0.1 µM;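 note: values are mean CRAF kinase inhibition from profiling of the GSK Published Kinase Inhibitor Set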
Sequence of RAF proto-oncogene serine/threonine-protein kinase (Homo sapiens) (P04049 whole entry): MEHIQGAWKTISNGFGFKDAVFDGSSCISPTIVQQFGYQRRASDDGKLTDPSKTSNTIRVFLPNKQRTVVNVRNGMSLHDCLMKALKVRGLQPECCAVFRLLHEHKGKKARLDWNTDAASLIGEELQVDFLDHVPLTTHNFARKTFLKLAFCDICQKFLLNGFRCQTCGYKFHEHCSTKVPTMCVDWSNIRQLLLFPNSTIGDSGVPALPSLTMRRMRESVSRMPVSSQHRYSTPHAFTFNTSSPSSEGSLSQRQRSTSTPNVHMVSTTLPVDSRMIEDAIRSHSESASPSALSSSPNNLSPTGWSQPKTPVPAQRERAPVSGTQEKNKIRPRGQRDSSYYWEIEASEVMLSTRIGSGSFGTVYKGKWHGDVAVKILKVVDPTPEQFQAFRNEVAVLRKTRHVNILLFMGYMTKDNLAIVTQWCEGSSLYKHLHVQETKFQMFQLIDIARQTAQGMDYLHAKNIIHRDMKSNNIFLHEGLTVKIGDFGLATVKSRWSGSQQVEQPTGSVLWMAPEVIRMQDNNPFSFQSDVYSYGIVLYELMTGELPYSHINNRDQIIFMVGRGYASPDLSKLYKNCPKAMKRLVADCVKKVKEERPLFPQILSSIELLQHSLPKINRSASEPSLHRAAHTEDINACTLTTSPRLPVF

Sequence of Vascular endothelial growth factor receptor 1 (Homo sapiens) (P17948 whole entry): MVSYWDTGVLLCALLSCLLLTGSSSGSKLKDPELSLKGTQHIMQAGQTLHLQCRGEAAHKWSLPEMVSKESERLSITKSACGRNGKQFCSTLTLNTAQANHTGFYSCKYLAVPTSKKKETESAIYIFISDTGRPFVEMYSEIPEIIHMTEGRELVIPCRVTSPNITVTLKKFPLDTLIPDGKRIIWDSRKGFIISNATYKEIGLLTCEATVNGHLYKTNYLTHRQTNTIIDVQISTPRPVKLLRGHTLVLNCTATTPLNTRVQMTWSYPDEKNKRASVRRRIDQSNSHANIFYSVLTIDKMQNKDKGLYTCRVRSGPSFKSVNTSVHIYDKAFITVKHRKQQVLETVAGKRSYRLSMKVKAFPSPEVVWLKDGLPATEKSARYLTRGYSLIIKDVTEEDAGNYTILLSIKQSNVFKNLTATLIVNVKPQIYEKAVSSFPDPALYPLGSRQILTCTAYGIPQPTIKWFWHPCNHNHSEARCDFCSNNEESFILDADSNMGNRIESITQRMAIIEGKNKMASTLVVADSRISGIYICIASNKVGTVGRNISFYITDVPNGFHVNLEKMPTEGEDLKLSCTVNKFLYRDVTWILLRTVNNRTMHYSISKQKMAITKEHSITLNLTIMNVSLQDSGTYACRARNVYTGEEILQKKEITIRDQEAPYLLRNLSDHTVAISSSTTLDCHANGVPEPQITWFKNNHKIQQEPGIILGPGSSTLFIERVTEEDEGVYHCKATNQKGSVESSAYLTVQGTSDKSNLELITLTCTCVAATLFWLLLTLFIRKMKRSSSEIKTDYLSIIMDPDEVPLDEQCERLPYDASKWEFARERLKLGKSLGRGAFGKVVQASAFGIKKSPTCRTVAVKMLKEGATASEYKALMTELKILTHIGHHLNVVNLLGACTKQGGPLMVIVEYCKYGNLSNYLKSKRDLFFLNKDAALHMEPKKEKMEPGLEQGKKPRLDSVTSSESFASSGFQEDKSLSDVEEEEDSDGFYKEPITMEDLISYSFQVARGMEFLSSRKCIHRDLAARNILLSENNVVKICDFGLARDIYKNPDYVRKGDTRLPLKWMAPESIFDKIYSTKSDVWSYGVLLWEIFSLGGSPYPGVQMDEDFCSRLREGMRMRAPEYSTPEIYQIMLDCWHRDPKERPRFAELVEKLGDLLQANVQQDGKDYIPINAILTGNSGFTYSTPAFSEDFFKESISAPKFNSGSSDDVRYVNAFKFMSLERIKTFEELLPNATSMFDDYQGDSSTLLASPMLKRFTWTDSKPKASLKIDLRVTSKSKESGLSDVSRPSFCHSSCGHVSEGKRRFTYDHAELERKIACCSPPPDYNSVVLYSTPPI
Sequence of Serine/threonine-protein kinase B-raf (Homo sapiens), P15056 [V600E] (P15056 whole entry V600E): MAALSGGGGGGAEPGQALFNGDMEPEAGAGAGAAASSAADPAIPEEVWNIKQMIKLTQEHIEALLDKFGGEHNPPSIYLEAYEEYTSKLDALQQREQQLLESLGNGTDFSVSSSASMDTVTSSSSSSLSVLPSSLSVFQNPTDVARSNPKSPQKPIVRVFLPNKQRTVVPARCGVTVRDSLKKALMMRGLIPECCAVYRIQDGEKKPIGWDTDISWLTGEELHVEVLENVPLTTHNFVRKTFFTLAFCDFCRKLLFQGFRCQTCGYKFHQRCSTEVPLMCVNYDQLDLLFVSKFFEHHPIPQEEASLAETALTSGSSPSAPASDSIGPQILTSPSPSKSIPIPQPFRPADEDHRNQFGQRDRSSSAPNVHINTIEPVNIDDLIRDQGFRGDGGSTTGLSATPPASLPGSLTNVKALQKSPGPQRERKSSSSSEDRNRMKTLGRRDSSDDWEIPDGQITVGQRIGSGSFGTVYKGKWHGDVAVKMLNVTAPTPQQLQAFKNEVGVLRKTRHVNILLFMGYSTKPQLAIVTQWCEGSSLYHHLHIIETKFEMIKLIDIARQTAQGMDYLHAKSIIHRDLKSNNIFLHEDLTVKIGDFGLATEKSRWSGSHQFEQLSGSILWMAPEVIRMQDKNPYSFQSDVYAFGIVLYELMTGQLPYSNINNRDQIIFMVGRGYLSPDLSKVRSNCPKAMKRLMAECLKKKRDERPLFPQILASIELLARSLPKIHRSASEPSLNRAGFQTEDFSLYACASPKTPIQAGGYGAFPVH
Sequence of Tyrosine-protein kinase Fgr (Homo sapiens) (P09769 2-529 limits assumed): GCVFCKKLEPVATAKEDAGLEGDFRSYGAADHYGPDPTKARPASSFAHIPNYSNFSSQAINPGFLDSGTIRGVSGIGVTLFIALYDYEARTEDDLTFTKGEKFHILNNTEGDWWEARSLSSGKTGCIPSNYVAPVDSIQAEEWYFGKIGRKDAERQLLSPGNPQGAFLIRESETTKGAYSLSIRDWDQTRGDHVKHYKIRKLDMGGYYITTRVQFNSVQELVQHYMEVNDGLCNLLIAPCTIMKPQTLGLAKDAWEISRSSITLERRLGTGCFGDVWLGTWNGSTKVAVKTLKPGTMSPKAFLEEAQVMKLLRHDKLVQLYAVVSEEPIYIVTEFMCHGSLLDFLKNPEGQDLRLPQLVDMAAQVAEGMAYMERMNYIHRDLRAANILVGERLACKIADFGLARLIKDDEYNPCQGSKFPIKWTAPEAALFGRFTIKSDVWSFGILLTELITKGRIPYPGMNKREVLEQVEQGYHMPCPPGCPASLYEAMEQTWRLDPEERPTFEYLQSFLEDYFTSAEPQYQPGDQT
Sequence of Fibroblast growth factor receptor 4 (Homo sapiens) (P22455 22-802 limits assumed): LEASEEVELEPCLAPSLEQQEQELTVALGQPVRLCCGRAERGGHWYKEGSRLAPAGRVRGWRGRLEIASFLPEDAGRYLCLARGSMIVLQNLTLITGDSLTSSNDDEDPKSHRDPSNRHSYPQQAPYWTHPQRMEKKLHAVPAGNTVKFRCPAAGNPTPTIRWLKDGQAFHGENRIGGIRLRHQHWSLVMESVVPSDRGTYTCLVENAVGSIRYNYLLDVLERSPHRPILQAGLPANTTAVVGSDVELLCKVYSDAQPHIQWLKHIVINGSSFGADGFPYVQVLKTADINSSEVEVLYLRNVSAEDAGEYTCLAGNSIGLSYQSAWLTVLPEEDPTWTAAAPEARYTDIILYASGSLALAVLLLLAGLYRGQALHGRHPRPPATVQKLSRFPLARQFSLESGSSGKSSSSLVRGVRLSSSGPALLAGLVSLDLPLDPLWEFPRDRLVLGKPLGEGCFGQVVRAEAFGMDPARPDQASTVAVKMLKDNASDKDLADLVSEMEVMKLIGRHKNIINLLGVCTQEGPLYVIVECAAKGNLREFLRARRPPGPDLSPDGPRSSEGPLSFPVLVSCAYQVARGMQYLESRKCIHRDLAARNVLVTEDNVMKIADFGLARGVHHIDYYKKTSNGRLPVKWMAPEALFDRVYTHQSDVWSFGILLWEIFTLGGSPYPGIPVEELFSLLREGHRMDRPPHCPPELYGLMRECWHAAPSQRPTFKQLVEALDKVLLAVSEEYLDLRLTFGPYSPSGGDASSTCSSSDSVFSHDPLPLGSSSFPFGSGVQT
Sequence of Serine/threonine-protein kinase B-raf (Homo sapiens) (P15056 whole entry): as the sequence (P15056 whole entry V600E) above, with E600V counted along it
Sequence of Tyrosine-protein kinase Yes (Homo sapiens) (P07947 2-543 limits assumed): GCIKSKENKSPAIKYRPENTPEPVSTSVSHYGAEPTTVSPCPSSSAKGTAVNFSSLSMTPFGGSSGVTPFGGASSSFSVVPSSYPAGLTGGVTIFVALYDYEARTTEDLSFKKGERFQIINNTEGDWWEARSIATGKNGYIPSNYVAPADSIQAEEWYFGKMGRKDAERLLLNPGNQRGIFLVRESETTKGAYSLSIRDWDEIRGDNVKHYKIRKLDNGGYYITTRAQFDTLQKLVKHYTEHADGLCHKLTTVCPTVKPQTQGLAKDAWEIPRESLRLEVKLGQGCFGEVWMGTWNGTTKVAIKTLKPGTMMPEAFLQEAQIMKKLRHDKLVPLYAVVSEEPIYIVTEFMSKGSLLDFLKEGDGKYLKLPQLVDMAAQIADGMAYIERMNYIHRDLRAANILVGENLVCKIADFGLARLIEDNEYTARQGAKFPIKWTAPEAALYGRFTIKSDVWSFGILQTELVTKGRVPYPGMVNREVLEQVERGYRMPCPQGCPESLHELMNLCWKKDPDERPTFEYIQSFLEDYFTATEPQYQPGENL

Row | Structure (SMILES) | inhibition [1] | inhibition [2] | inhibition [3] | inhibition [4] | inhibition [5] | inhibition [6] | inhibition [7] | inhibition [8] | inhibition [9] | inhibition [10] | inhibition [11] | inhibition [12] | inhibition [13] | inhibition [14] | inhibition [15] | inhibition [16] | inhibition [17] | inhibition [18] | inhibition [19] | inhibition [20]
1 | COc1cc(Nc2ncc3c(C)nc(-c4cccc(C(F)(F)F)c4)n3n2)cc(OC)c1OC | 0.75% | 7.22% | 14% | 2.19% | 5.18% | 6.14% | 36.3% | 3.11% | -1.24% | 4.04% | 10.6% | 11.6% | 42.7% | 1.78% | 2.75% | 5.44% | 14.8% | 5.48% | 13.2% | 3.02%
2 | NC(=O)c1cc(-c2ccncc2)cc(-c2ccccc2)c1N | 1.49% | 6.05% | 27% | 1.74% | 5.65% | -1.2% | 4.55% | -0.35% | -2.55% | 2.62% | 3.61% | 7.5% | 36% | 4.11% | 29% | 8.42% | 8.98% | 8.18% | 8.65% | 1.06%
3 | Fc1ccc(-c2c(-c3ccncc3)nc3n2CCS3)cc1 | 0.11% | 2.37% | 2.64% | 0.25% | 1.28% | 0.81% | 1.71% | -1.87% | 0.83% | 1.94% | 1.69% | 2.78% | 5.33% | 0.51% | -2.36% | 4.16% | 4.3% | 3.07% | 4.28% | 2.08%
